IP6K1 inh = blocks human inositol hexakisphosphate kinase 1 | IP6K1 kinase, ADP-Glo luminescence, 2 h; hits give low values | activity change, % (series mostly up to about 58 µM) | 140,000 compounds, 0.81% hits; in the data active means activity change below about -25%; further: on the % scale 0 is the no-effect control and ±100 the full control effect
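ADP-Glo luminescence measures ADP made by human IP6K1 during a 2 h RT reaction with ATP/IP6 (mix at 1.3 mM/130 uM); top library doses 57.5 and 19.1 uM final.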
HEK293 viab = counter-screen for SNCA expression inhibitors: cell viability. HEK-293-SNCA-luc viability, GF-AFC fluorescence, 24 h. Potency, µM (highest dose often 57.1 µM), for the others: at the highest dose activity change, negative = cytotoxicity, hits mostly cytotoxic. 150,000 compounds, 0.12% hits. AID 1671193;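 further: potency means the concentration at half of the fitted maximal effect; 0% = DMSO-treated cells and -100% = medium-only wells without cells; nearly all actives have a fitted effect of over 30% in size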
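HEK-293-SNCA-luc cells (1500/well) plated 24 h, then exposed 24 h to a dilution series; GF-AFC added 30 min at 37C, fluorescence 405/540 nm; normalised to medium-only and DMSO wells, Hill fit.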
HEK cytotox = HEK 293 cell cytotoxicity; Potency, µM (titrated, usually from 115 µM), without a hit: top-dose activity change, negative = cytotoxicity, actives largely listed as inhibitors; HEK 293 viability, ATP luminescence (CellTiter-Glo), 48-72 h; 94,000 compounds, 6.6% hits; further: potency means the concentration at half of the fitted maximal effect; on the % scale 0 is the no-effect control and ±100 the full control effect; nearly all actives have a fitted effect of over 60% in size
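HEK 293 seeded at 250 cells/well receive compound via pintool. After 48 or 72 hr at 37 degree Celsius, 5% CO2 and 95% humidity, CellTiter-Glo is dispensed and luminescence read following 10 min at room temperature.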
NIH3T3 tox = cytotoxic compounds in NIH 3T3 cells | NIH 3T3 viability, CellTiter-Glo ATP luminescence, 48-72 h | Potency, µM (series often up to 96.7 µM), inactives show top-dose activity change, negative = cytotoxicity, usual class: inhibitors | 94,000 compounds, 4.3% hits; further: potency means the concentration at half of the fitted maximal effect; on the % scale 0 is the no-effect control and ±100 the full control effect; nearly all actives have a fitted effect of over 55% in size
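Luminescent ATP readout (CellTiter-Glo, 10 min RT) after 48 or 72 hr compound exposure of NIH 3T3 cells seeded at 400 cells/well in 1536-well format; quantitative HTS.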
FLuc inh-1 = inhibitors of firefly (Photinus pyralis) luciferase; P08659; purified P. pyralis luciferase, luminescence, biochemical; Potency, µM (doses to about 115 µM), hits mostly inhibitors; 76,000 compounds, 2.5% hits; further: potency means the concentration at half of the fitted maximal effect; on the % scale 0 is the no-effect control and ±100 the full control effect; nearly all actives have a fitted effect of over 65% in size
Target sequence (P08659 whole entry, looked up): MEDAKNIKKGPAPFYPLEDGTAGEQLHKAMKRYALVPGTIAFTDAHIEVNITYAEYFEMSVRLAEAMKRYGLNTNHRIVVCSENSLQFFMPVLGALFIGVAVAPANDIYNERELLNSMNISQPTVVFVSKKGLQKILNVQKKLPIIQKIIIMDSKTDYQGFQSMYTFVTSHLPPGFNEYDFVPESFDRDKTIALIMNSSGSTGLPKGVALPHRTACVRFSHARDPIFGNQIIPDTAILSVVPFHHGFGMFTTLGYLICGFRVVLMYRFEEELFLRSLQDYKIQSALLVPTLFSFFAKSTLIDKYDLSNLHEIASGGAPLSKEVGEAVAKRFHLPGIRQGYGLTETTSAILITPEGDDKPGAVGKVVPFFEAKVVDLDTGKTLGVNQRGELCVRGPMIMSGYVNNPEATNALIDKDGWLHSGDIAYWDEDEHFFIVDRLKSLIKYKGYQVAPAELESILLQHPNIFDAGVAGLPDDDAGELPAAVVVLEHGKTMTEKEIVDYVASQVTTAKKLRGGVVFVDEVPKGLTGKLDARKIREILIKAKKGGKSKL
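Purified 10nM P. pyralis luciferase with 10uM D-luciferin and 10uM ATP in 50mM Tris acetate pH 7.5, 10mM Mg acetate, 0.01% Tween-20, 0.05% BSA. qHTS titration; luminescence read by CCD imager.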
SNCA expr inh = inhibitors of alpha-synuclein (SNCA) gene expression | 140,000 compounds, 0.17% hits | HEK-293 SNCA-luciferase knock-in, luminescence, 24 h | Potency, µM (series often up to 57.2 µM), inactives show at the highest dose activity change, negative = inhibition, usual class: inhibitors;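 further: potency means the concentration at half of the fitted maximal effect; plate controls were DMSO cells for no effect and cell-free wells for full effect; nearly all actives have a fitted effect of over 45% in size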
FLuc SDR no ATP = stabilizes firefly luciferase without ATP | 1,300 compounds, 7.8% hits | shares compounds with FLuc inh-1 | Potency, µM (titrated, usually from 32.7 µM), for inactives: top-dose activation (signal gain), actives largely listed as activators | Purified FLuc-C-HiBiT, Nano-Glo HiBiT luminescence, no ATP; further: potency means the concentration at half of the fitted maximal effect; nearly all actives have a fitted effect of over 55% in size
FLuc SDR ATP = binders stabilizing firefly luciferase, plus ATP | AID 1963319 | shares compounds with FLuc inh-1 | 1,300 compounds, 8.7% hits | purified FLuc-C-HiBiT + ATP, HiBiT complementation luminescence | Potency, µM (series often up to 32.7 µM), for the others: at the highest dose activation (gain of signal), hits mostly activators;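 further: signal reports ligand binding via conformational change of the enzyme rather than luciferase catalysis; potency means the concentration at half of the fitted maximal effect; % of control where 0% means no effect; nearly all actives have a fitted effect of over 55% in size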
FLuc inh-2 = blocks firefly luciferase enzymatic activity | 1,300 compounds, 42% hits | shares compounds with FLuc inh-1 | Potency, µM (top dose mostly 32.7 µM), without a hit: at the highest dose activity change, negative = inhibition, hits mostly inhibitors | purified FLuc-C-HiBiT enzyme, luciferin luminescence; further: potency means the concentration at half of the fitted maximal effect; on the % scale 0 is the no-effect control and ±100 the full control effect; nearly all actives have a fitted effect of over 70% in size
Active calls of the source: *; i = inactive; ? = inconclusive; nt = no result shown; [ ] = dose if it differs, or a comment. Rows were chosen to be rich in hits. Some 7.3% of all compounds tested hit in one or more screens of this group. Unless noted, the call rests on the fitted dose curve; in most records, active means well fitted curve in the direction sought with a large enough effect; inconclusive means small, poorly fitted or top-dose-only effect, or another doubt; inactive means no such curve, though single readings can be large; an effect the other way counts as inactive or inconclusive.

SMILES | IP6K1 inh | HEK293 viab | HEK cytotox | NIH3T3 tox | FLuc inh-1 | SNCA expr inh | FLuc SDR no ATP | FLuc SDR ATP | FLuc inh-2
COc1cccc(-c2nc3cc(NC(=O)c4ccc(C)c([N+](=O)[O-])c4)ccc3s2)c1 | nt | nt | nt | nt | nt | nt | 9% | 9% | -15%
Nc1ncnc2c1ncn2[C@H]1O[C@H](CO)[C@@H](O)[C@@H]1O | nt | nt | nt | nt | nt | nt | 11% | 10% | 2%
O=C(c1cc(-c2ccccc2F)cc2c1OCCN2Cc1cccnc1)N1CCCC1 | -16 | ? | ? | ? | ? | 11%[87.6 µM] | nt | nt | nt
c1cncc(-c2cc3c(cn2)CN(Cc2ccncc2)CCN3)c1 | -2 | -3%[87.6 µM] | ? | -17%[138 µM] | i | 10%[87.6 µM] | nt | nt | nt
Cc1ccc(-c2cc3c(=O)n(CCNC(=O)c4ccccc4F)ccn3n2)c(C)c1 | 0 | 0% | ? | -18% | 6.3µM* | 45% | ? | ? | 7µM*
Clc1cccc(Nc2cc3c(cn2)CN(Cc2cccnc2)CCN3)c1 | 34 | -25%[87.6 µM] | 32µM* | ? | 1.3µM* | 27%[87.6 µM] | ? | ? | 13µM*
COc1cc(NC2=N[C@H]3[C@@H](O)[C@H](O)C[C@H](C(=O)N(C)Cc4ccccc4)[C@H]3S2)cc(OC)c1 | -11 | 5% | 0% | -1% | i | 13% | nt | nt | nt
COc1ncccc1-c1nccn2c(C3CN(Cc4ccccc4O)C3)ncc12 | -12 | -3%[87.6 µM] | ? | ? | i | 4%[87.6 µM] | nt | nt | nt
CC[C@H]1CN(C(=O)c2ccc(F)cc2)CC[C@H]1CC(=O)NCc1ccccc1 | 11 | -5%[87.6 µM] | -5%[172 µM] | 0%[174 µM] | i | -3%[87.6 µM] | nt | nt | nt
COC(=O)CNC(=O)N1CCOc2ccc(CN3CCc4ccccc4C3)cc2C1 | 1 | 0% | i | -7% | i | 2% | nt | nt | nt
CC(C)c1cccc(NC(=O)CN2C(=O)C(c3ccccc3)=NC2(C)C)c1 | 5 | -21%[12.5 µM] | ? | ? | i | ? | nt | nt | nt
Fc1ccc(-c2cn3cc(Cc4ccccc4Cl)sc3n2)cc1 | -17 | 7% | nt | nt | nt | ? | ? | ? | 0.99µM*
Cc1cc(-c2cc3c(cn2)CN(Cc2ccccc2O)CCN3)ccn1 | -3 | -26%[87.6 µM] | ? | ? | 5.6µM* | 18%[87.6 µM] | 21%[49.3 µM] | 13%[49.3 µM] | ?
O=C(COc1ccccc1)N1CCCN(c2cc(-c3ccc(Cl)cc3)[nH]n2)CC1 | 0 | 1% | ? | ? | i | 37% | nt | nt | nt
COc1ccc(-c2nc3ccccc3s2)cc1NC(=O)c1cc(OC)c(OC)c(OC)c1 | nt | nt | nt | nt | nt | nt | 14% | 10% | ?
Fc1ccc(-n2ncc3c(N4CCC(Cc5ccccc5)CC4)ncnc32)cc1 | 9 | -7% | nt | nt | nt | 39% | 15% | 8% | 1%
O=C(CSc1nnc2[nH]c(=O)cc(-c3ccccc3)n12)Nc1ccc(OC(F)(F)F)cc1 | -7 | -6% | nt | nt | nt | -7% | 20% | 15% | 7µM*
Fc1cc(Nc2cnc3ccc(-c4ccccc4)nn23)cc(N2CCOCC2)c1 | 5 | -22%[87.6 µM] | 45µM* | 32µM* | 13µM* | 2%[87.6 µM] | 14%[49.3 µM] | 11%[49.3 µM] | ?
COCc1noc([C@@H]2CN(Cc3cccc(Cl)c3F)C[C@H]2C(N)=O)n1 | 32 | -1% | ? | -8% | i | 19% | nt | nt | nt
COc1ccc(N2CCN(C(=O)c3noc(-c4ccc(C)cc4)n3)CC2)cc1 | 2 | 3% | ? | ? | 14µM* | 30% | 23% | 15% | ?
